Activity change, negative = inhibition and Potency data for 17 molecules are collected here from PubChem BioAssay (Tox21).

Results filed as inconclusive are left out. A call without a number means that no potency is given here. Unmarked numbers belong to inactive results. The source made the active and inactive calls. Calls follow the shape of the dose curve; as a rule, active = well fitted inhibition curve with a large enough effect in the repeat runs; inconclusive = weak or mixed curves; inactive = flat fitted curve, though single readings scatter.
Potency is read from the fitted curve at half-maximal effect.

In this assay the target is Voltage-gated inwardly rectifying potassium channel KCNH2 (Homo sapiens) (UniProt Q12809). Put plainly: Human Ether-a-go-go-Related Gene (hERG) channel small molecule antagonists: fluorescence cell-based qHTS assay (AID 1671200). Also: nearly all actives have a fitted effect of over 50% in size. As to conditions: hERG-U2OS cells, FluxOR thallium flux fluorescence; series mostly up to 76.8 µM. The method in brief: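 Measured: Tl+ flux via fluorescence (480/540 nm) in hERG-expressing U2OS cells after 1 h dye loading at room temperature.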
Voltage-gated inwardly rectifying potassium channel KCNH2 (Homo sapiens), sequence (Q12809 whole entry, looked up): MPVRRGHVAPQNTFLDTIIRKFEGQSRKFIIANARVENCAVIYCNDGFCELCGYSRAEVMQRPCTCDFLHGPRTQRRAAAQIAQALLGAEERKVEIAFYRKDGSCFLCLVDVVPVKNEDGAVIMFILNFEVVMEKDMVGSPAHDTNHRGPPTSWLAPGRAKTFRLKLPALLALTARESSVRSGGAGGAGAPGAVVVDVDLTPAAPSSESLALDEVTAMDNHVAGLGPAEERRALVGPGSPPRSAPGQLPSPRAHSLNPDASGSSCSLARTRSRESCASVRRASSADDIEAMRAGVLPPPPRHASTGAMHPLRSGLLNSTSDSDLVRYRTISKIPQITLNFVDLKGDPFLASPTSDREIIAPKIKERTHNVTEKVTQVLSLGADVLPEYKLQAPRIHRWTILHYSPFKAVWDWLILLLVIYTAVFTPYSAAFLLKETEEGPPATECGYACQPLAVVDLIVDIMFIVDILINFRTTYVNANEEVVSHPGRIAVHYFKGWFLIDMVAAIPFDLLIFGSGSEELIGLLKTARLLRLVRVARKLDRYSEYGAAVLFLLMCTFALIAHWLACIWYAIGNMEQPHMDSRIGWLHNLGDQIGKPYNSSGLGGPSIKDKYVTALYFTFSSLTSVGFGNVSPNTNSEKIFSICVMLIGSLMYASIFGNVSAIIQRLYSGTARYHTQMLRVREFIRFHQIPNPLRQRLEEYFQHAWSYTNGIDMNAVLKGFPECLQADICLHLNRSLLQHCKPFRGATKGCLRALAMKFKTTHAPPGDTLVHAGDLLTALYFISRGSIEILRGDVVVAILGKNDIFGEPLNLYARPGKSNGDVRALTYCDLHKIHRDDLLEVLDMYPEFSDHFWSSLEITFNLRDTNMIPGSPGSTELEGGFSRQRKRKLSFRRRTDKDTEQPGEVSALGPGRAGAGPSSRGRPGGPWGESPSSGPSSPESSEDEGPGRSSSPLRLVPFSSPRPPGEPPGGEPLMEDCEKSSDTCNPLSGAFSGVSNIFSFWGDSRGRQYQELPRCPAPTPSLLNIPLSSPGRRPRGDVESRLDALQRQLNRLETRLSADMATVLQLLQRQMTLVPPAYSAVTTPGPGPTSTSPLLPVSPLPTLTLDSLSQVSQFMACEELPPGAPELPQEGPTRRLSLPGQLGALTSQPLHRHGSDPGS
Regarding `N[C@@H](CSSC[C@H](N)C(=O)O)C(=O)O`, the activity change, negative = inhibition is -0.819% [at 0.29 µM].

Consider `Clc1cc(Cl)c(-c2c(Cl)c(Cl)cc(Cl)c2Cl)cc1Cl`, for which the Potency result is “inactive”.

Consider `CCCCCCCCCCCCOC(=O)c1cc(O)c(O)c(O)c1`, for which the Potency entry was “inactive”. For `C[C@H]1O[C@@H](O[C@H]2[C@@H](O)C[C@H](O[C@H]3[C@@H](O)C[C@H](O[C@H]4CC[C@@]5(C)[C@H](CC[C@@H]6[C@@H]5C[C@@H](O)[C@]5(C)[C@@H](C7=CC(=O)OC7)CC[C@]65O)C4)O[C@@H]3C)O[C@@H]2C)C[C@H](O)[C@@H]1O`, the Potency result was “inactive”. Turning to `CCCC(C)CCC(C)=O` (configuration not stated), the Potency result was “inactive”. Same read-out and setting: the same measure for `COc1cc(C(=O)NS(=O)(=O)c2ccccc2C)ccc1Cc1cn(C)c2ccc(NC(=O)OC3CCCC3)cc12`: “inactive”. As to `C=C1C(C)(C)[C@@]2(Cl)C(Cl)[C@]1(Cl)C(Cl)(Cl)C2(Cl)Cl` (some centres not stated), the Potency was 27 µM (active). As to `CCCCCCCCCCCCCC[n+]1ccccc1`, the Potency was 5.49 µM (active).

For `CCCCCCC(C)OC(=O)COc1nc(F)c(Cl)c(N)c1Cl` (configuration not stated), the Potency is 38.9 µM (active).

As to `c1cc(OCC2CO2)cc(OCC2CO2)c1` (configuration not stated), the Potency entry is “inactive”. Turning to `COc1ccccc1C=O`, the Potency result was “inactive”. For `Brc1ccccc1-c1ccccc1`, the Potency is 31.4 µM (active). As to `COC(=O)NCCC[Si](OC)(OC)OC`, the Potency result was “inactive”. On the same count and under the same terms, the entry for `O=C1OC(=O)c2cccc3cccc1c23` is “inactive”; for `CCN(CC)CCNc1ccc(CO)c2sc3ccccc3c(=O)c12` it is 10.7 µM (active).

With `CC(=O)OC(OC(C)=O)c1ccc([N+](=O)[O-])o1`, the Potency result is “inactive”. As to `Cc1cc(Nc2ccc(O)cc2)ccc1N`, the Potency entry was “inactive”.
